Results as given in PubChem BioAssay AID1159580 (chemical genetic matrix, 2015).
“And” between values parts separate entries of the source, which are not always exact repeats. Equal entries are not always repeated. Out of some 5,500 compounds screened, about 2,000 (36%) were called active. Not shown: some 18% with an inconclusive outcome. No stated cut-off is given here; in the data, active means normalized growth mostly below about 0.91 (no sharp cut-off); inconclusive means no clear call, values can overlap the other calls; inactive means mostly above about 0.92. The list shows a part of the results.

Test: chemical genetic growth profiling, strain panel (AID 1159580);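 further: tested at 20 µM; growth read once vehicle control cultures reached saturation at 30 °C; 1 = growth at the plate median or of vehicle wells; lower values mean less growth of the strain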
Conditions: S. cerevisiae deletion strains, growth OD

Measured: normalized growth

CC(=O)Oc1cc(OC(C)=O)c2c(c1)O[C@H](c1ccc(OC(C)=O)c(OC(C)=O)c1)[C@H](OC(C)=O)C2
inactive: locus YAL013W, strain DEP1, hits give low values 1.01 | locus YAL021C, strain ccr4, hits give low values 1 | locus YAL026C, strain drs2, hits give low values 1.01 | locus YAL030W, strain snc1, hits give low values 1 | locus YBL061C, strain skt5, hits give low values 0.994 | locus YBR009C, strain hhf1, hits give low values 0.965 | locus YBR021W, strain FUR4, hits give low values 1 | locus YBR023C, strain chs3, hits give low values 0.998 | locus YBR171W, strain sec66, hits give low values 0.999 | locus YBR229C, strain ROT2, hits give low values 1.01 | locus YBR231C, strain swc5, hits give low values 1.01 | locus YBR279W, strain paf1, hits give low values 0.985 | locus YCL011C, strain gbp2, hits give low values 0.982 | locus YCL016C, strain dcc1, hits give low values 0.971 | locus YCL029C, strain bik1, hits give low values 1.02 | locus YCL061C, strain MRC1, hits give low values 0.999 | locus YCL069W, strain vba3, hits give low values 1 | locus YCR088W, strain abp1, hits give low values 1 | locus YDL005C, strain med2, hits give low values 1.01 | locus YDL035C, strain GPR1, hits give low values 1.01 | locus YDL040C, strain nat1, hits give low values 1 | locus YDL074C, strain BRE1, hits give low values 1.01 | locus YDL101C, strain DUN1, hits give low values 1.01 | locus YDL185W, strain tfp1, hits give low values 1.03 | locus YDL192W, strain arf1, hits give low values 1.02 | locus YDR001C, strain nth1, hits give low values 0.999 | locus YDR069C, strain doa4, hits give low values 1 | locus YDR101C, strain arx1, hits give low values 1.02 | locus YDR137W, strain rgp1, hits give low values 1.02 | locus YDR159W, strain sac3, hits give low values 1.02 | locus YDR162C, strain NBP2, hits give low values 1 | locus YDR195W, strain ref2 1.04 | locus YDR297W, strain sur2, hits give low values 0.996 | locus YDR318W, strain mcm21, hits give low values 1.03 | locus YDR334W, strain swr1, hits give low values 1 | locus YDR335W, strain msn5, hits give low values 1 | locus YDR388W, hits give low values 1.03 | locus YDR392W, strain spt3, hits give low values 0.964 | locus YDR502C, strain sam2, hits give low values 1.02 | locus YEL003W, strain gim4, hits give low values 1 | locus YEL037C, strain rad23, hits give low values 1 | locus YEL061C, strain CIN8 (second series), hits give low values 0.997 | locus YEL061C, strain CIN8, hits give low values 1 | locus YER015W, strain faa2, hits give low values 0.983 | locus YER016W, strain bim1, hits give low values 1 | locus YER110C, hits give low values 1.03 | locus YER111C, strain swi4, hits give low values 0.995 | locus YER155C, strain BEM2 (second series), hits give low values 1.05 | locus YER155C, strain BEM2, hits give low values 0.999 | locus YER167W, strain BCK2, hits give low values 1.02 | locus YFR010W, strain ubp6, hits give low values 0.998 | locus YGL078C, strain dbp3, hits give low values 1.02 | locus YGL086W, strain mad1, hits give low values 0.997 | locus YGL167C, strain pmr1, hits give low values 0.998 | locus YGL173C, strain kem1, hits give low values 1 | locus YGL227W, strain vid30, hits give low values 0.991 | locus YGL240W, strain doc1, hits give low values 1.04 | locus YGL248W, strain PDE1, hits give low values 1.01 | locus YGL253W, strain hxk2, hits give low values 0.984 | locus YGR078C, strain PAC10, hits give low values 1 | locus YGR135W, strain pre9, hits give low values 1.02 | locus YGR252W, strain gcn5, hits give low values 1.05 | locus YHR013C, strain ard1, hits give low values 0.999 | locus YHR027C, strain rpn1, hits give low values 0.999 | locus YHR030C, strain SLT2, hits give low values 1.01 and 0.946 | locus YHR079C, strain IRE1 (second series), hits give low values 1.03 | locus YHR079C, strain IRE1, hits give low values 0.968 | locus YHR094C, strain hxt1, hits give low values 1.02 | locus YHR129C, strain ARP1, hits give low values 1.01 | locus YHR142W, strain chs7, hits give low values 0.944 | locus YHR200W, strain rpn10, hits give low values 1.03 | locus YIL066C, strain RNR3, hits give low values 0.999 | locus YIL073C, strain SPO22, hits give low values 1.1 | locus YIL125W, strain kgd1, hits give low values 1.01 | locus YIR030C, strain dcg1, hits give low values 1.03 | locus YJL092W, strain hpr5, hits give low values 1 | locus YJL095W, strain BCK1 (second series), hits give low values 0.99 | locus YJL095W, strain BCK1, hits give low values 1 and 0.959 | locus YJL115W, strain asf1, hits give low values 1 | locus YJL129C, strain trk1, hits give low values 0.999 | locus YJL134W, strain LCB3, hits give low values 1.01 | locus YJL154C, strain vps35, hits give low values 1 | locus YJL164C, strain tpk1, hits give low values 0.984 | locus YJL166W, strain qcr8, hits give low values 1 | locus YJL168C, strain set2, hits give low values 1.03 | locus YJL187C, strain SWE1 (second series), hits give low values 1.01 | locus YJL187C, strain SWE1, hits give low values 1.01 | locus YJR043C, strain POL32, hits give low values 1.01 | locus YJR066W, strain TOR1, hits give low values 0.935 | locus YJR075W, strain HOC1, hits give low values 1.02 | locus YKL009W, strain mrt4, hits give low values 1.02 | locus YKL068W, hits give low values 1.01 | locus YKL085W, strain MDH1 (second series), hits give low values 1.01 | locus YKL085W, strain MDH1, hits give low values 1.01 | locus YKL160W, strain elf1, hits give low values 1.01 | locus YKR001C, strain vps1, hits give low values 1.02 | locus YKR026C, strain gcn3, hits give low values 0.994 | locus YKR091W, strain srl3, hits give low values 0.994 | locus YLL001W, strain dnm1, hits give low values 0.985 | locus YLL026W, hits give low values 0.999 | locus YLL041C, strain sdh2, hits give low values 1.01 | locus YLR027C, strain aat2, hits give low values 1.01 | locus YLR039C, strain RIC1, hits give low values 1.09 | locus YLR058C, strain SHM2, hits give low values 1.01 | locus YLR102C, strain apc9, hits give low values 1.02 | locus YLR113W, strain HOG1, hits give low values 0.94 | locus YLR221C, strain rsa3, hits give low values 0.964 | locus YLR258W, strain gsy2, hits give low values 0.979 | locus YLR262C, strain YPT6 (second series), hits give low values 0.997 | locus YLR262C, strain YPT6, hits give low values 1.12 | locus YLR268W, strain sec22, hits give low values 1.04 | locus YLR320W, strain mms22, hits give low values 0.984 | locus YLR330W, strain CHS5, hits give low values 1.02 | locus YLR342W, strain FKS1 (second series), hits give low values 1.01 | locus YLR342W, strain FKS1, hits give low values 1 | locus YLR357W, strain rsc2, hits give low values 1.01 | locus YLR370C, strain arc18, hits give low values 0.979 | locus YLR371W, strain rom2, hits give low values 1.03 | locus YLR384C, strain iki3, hits give low values 1 | locus YLR418C, strain cdc73, hits give low values 1.06 | locus YML016C, strain PPZ1, hits give low values 1.01 | locus YML032C, strain rad52, hits give low values 1.03 | locus YML120C, strain ndi1, hits give low values 0.981 | locus YML124C, strain tub3, hits give low values 1.02 | locus YMR058W, strain fet3, hits give low values 1.01 | locus YMR078C, strain ctf18, hits give low values 1.02 | locus YMR125W, strain sto1, hits give low values 0.995 | locus YMR129W, hits give low values 1 | locus YMR205C, strain PFK2, hits give low values 0.992 | locus YMR223W, strain ubp8, hits give low values 1.02 | locus YMR231W, strain pep5, hits give low values 1.01 | locus YMR307W, strain GAS1, hits give low values 1.01 | locus YNL067W, strain RPL9B, hits give low values 1.02 | locus YNL071W, strain lat1, hits give low values 1.01 | locus YNL183C, strain NPR1, hits give low values 0.91 | locus YNL209W, strain ssb2, hits give low values 0.996 | locus YNL233W, strain BNI4, hits give low values 1.01 | locus YNL248C, strain rpa49, hits give low values 1.03 | locus YNL250W, strain rad50, hits give low values 1.03 | locus YNL271C, strain bni1, hits give low values 1.02 | locus YNL298W, strain CLA4, hits give low values 1.03 | locus YNL307C, strain MCK1, hits give low values 1.07 | locus YNL322C, strain KRE1 (second series), hits give low values 0.997 | locus YNR049C, strain mso1, hits give low values 1 | locus YNR052C, strain pop2, hits give low values 1.03 | locus YOL012C, strain htz1 0.664 | locus YOL147C, strain pex11, hits give low values 1.02 | locus YOR001W, strain rrp6, hits give low values 1.02 | locus YOR061W, strain CKA2, hits give low values 1 | locus YOR069W, strain VPS5, hits give low values 1.01 | locus YOR070C, strain gyp1, hits give low values 0.997 | locus YOR080W, strain dia2, hits give low values 1 | locus YOR083W, strain WHI5, hits give low values 0.997 | locus YOR106W, strain vam3, hits give low values 1.01 | locus YOR136W, strain idh2, hits give low values 1.05 | locus YOR144C, strain elg1, hits give low values 1.02 | locus YOR184W, strain ser1, hits give low values 1.03 | locus YOR231W, strain MKK1, hits give low values 0.965 | locus YOR265W, strain rbl2, hits give low values 1.01 | locus YOR270C, strain vph1, hits give low values 0.943 | locus YOR290C, strain snf2, hits give low values 0.996 | locus YOR316C, strain cot1, hits give low values 1.03 | locus YPL051W, strain arl3, hits give low values 0.997 | locus YPL078C, strain atp4, hits give low values 1.01 | locus YPL106C, strain sse1, hits give low values 0.967 | locus YPL240C, strain hsp82, hits give low values 0.99 | locus YPL256C, strain CLN2, hits give low values 0.933 | locus YPR119W, strain clb2, hits give low values 1.01 | locus YPR141C, strain kar3, hits give low values 1.02 | locus YPR163C, strain tif3, hits give low values 1.05 | locus YPR167C, strain met16, hits give low values 1.04 | strain wtn01, hits give low values 1.01
